Source: PubChem BioAssay AID1117319 (Southern Research Institute, 2015)
In all, about 260,000 compounds went through this assay and about 1,500 (0.58%) were called active. Inconclusive results (about 5%) are left out.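 Rule for the calls: active = inhibition above a set limit at one or more doses, reproduced on every date tested; inconclusive = results disagree between test dates, or hit never tested in dose response; inactive = the rest.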 A selection follows. Measured potencies and affinities stand elsewhere.

biological target: Virion infectivity factor (Human immunodeficiency virus type 1 group M subtype B (isolate BH10)) + Virion infectivity factor (Human immunodeficiency virus type 1 group M subtype B (isolate BRU/LAI)) + Virion infectivity factor (Human immunodeficiency virus type 1 group M subtype B (isolate PCV12)) + Virion infectivity factor (Human immunodeficiency virus type 1 group M subtype B (isolate HXB2)) + DNA dC->dU-editing enzyme APOBEC-3G (Homo sapiens) (UniProt P69720+P69721+P69722+P69723+Q9HC16); test: inhibitors of Vif binding to APOBEC3G peptide, primary screen, biochemical, TR-FRET, GST-Vif 1-94, biotin-A3G peptide, dose response retest (AID 1117319); settings: active compounds read high;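 note: Vif residues 1-94 fused to GST binding biotinylated APOBEC3G peptide 110-148; 0% = full assay without inhibitor and 100% = GST in place of GST-Vif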

inhibition, inactive:
CCOC(=O)c1cc(-c2cccc(C(F)(F)F)c2)nc2nc(SC)[nH]c(=O)c12 -8.37%
O=C(Nc1ccnn1C1CCN(Cc2ccc(C#CCCO)cc2)CC1)c1cccc(F)c1 4.84%
CCS(=O)(=O)Nc1ccc(NC(C)=O)cc1 10.1%
CNC(=O)CSc1nnc(-c2ccccc2)n1C -0.87%
Cc1oc(-c2cccc(Cl)c2)nc1CN1CCC(C(=O)N2CCN(c3ccccn3)CC2)CC1 6.2%
CCc1ccc(-c2nc(CN3CCC(C(=O)N4CCN(c5ccccn5)CC4)CC3)c(C)o2)cc1 -7.35%
CCOc1ccc2nc(NC(=O)C3CCCN(S(=O)(=O)c4c(C)noc4C)C3)sc2c1 (configuration not stated) -3.03%
Cc1cc(NC(=O)c2ccc(Cl)cc2)c(C)cc1O -1.13%
Cc1cc(C(c2ccc(O)cc2)c2cc(C)c(O)cc2C)c(C)cc1O 1.89%
CCOC(=O)c1c(S(=O)(=O)NCC2CCN(Cc3cccc(F)c3)CC2)c(C)n(C)c1C -4.42%
O=C(CCN1C(=O)S/C(=C\c2cccs2)C1=O)NC1=NCCS1 25.6%
O=C(CCN1C(=O)/C(=C/c2ccccc2Cl)SC1=S)NC1=NCCS1 9.65%
CCC1(c2ccc(F)cc2)NC(=O)N(CC(=O)NCc2ccc(C)cc2)C1=O (configuration not stated) -8.4%
COc1cccc(C(=O)N2CCN(C(=O)Cc3ccccc3)CC2)c1 -2.27%
CC1=NN(c2ccccc2)C(=O)/C1=C\c1cc(C)n(C)c1C 6.69%
Cc1ccc(Cn2nnc3c(=O)n(CC(=O)NCc4ccco4)cnc32)cc1 16.3%
O=C(Cn1cnc2c(nnn2Cc2ccccc2)c1=O)NCc1ccco1 -2%
CC(O)CNc1ccc([N+](=O)[O-])cc1S(=O)(=O)N1CCOCC1 (configuration not stated) 6.02%
NS(=O)(=O)c1ccc(N/N=C/c2ccc(O)cc2O)c([N+](=O)[O-])c1 -13.8%
NS(=O)(=O)c1ccc(N/N=C/c2ccccc2C(=O)O)c([N+](=O)[O-])c1 -3.72%
O=[N+]([O-])c1ccc(NCCCO)c(S(=O)(=O)N2CCOCC2)c1 -0.32%
O=C(CCNS(=O)(=O)c1ccc(Br)cc1)N1CCN(c2ccccc2O)CC1 0.32%
Cc1ccc(OCCOCCN2CCN(C)CC2)c([N+](=O)[O-])c1 6.13%
CCOC(=O)C1CCN(c2c(NCc3ccc(C(=O)NC4CCCC4)cc3)c(=O)c2=O)CC1 0.11%
COc1ccc(Cc2c(O)nc(SCC(=O)N3CCCCCC3)[nH]c2=O)cc1 -4.82%
Cc1cccc(NC(=O)/C=C/c2cccs2)n1 4.61%
O=C(/C=C/c1cccs1)Nc1cccc(NC(=O)/C=C/c2cccs2)n1 13.7%
Cc1nn(-c2ccc(Cl)cn2)c2c1C(=O)CC(C)(C)C2Br (configuration not stated) -0.39%
CO[C@@]12[C@@H]3N[C@@H]3CN1C1=C(C(=O)C(N)=C(C)C1=O)[C@@H]2COC(N)=O 5.83%
[O-][n+]1c2ccc3nonc3c2nn1-c1ccccc1Cl -0.31%
O=C(CSc1ccc(-c2ccccn2)nn1)Nc1nccs1 -5.9%
CCOCCCNC(=O)c1cccc(NC(=O)C2=C(C)OCCS2)c1 -0.24%
COc1cc(CC(=O)OCC(=O)Nc2ccc([N+](=O)[O-])cc2)cc(OC)c1OC 31.8%
COc1ccc([N+](=O)[O-])cc1NC(=O)COC(=O)Cc1cc(OC)c(OC)c(OC)c1 -5.64%
Cc1csc(SCC(=O)NC2CCS(=O)(=O)C2)n1 (configuration not stated) -3.32%
COc1cccc(NC(=O)CN2C(=O)COc3ccc(S(=O)(=O)N4CCOCC4)cc32)c1 0%
CCOC(=O)c1cccc(NC(=O)c2ccc(-n3cnnn3)cc2)c1 -5.14%
CC(=O)c1ccc(NC(=O)c2ccc(-n3cnnn3)cc2)cc1 -12.9%
COc1ccc(NC(=O)CCc2ccccc2)cc1S(=O)(=O)N1CCCCC1 2.14%
O=C(Nc1nc2ccccc2s1)c1ccc2c(c1)S(=O)(=O)c1ccccc1C2=O 28.5%
O=C(c1ccc(Br)o1)N1CCN(C/C=C/c2ccccc2)CC1 2.12%
C/C(=N\NC(=S)NCc1ccccc1)c1ccc(C(C)(C)C)cc1 9.19%
C/C(CCC(=O)O)=N/Nc1ccc([N+](=O)[O-])cc1[N+](=O)[O-] 5.85%
CN1CCN(C2=C(NS(=O)(=O)c3ccccc3)C(=O)c3ccccc3C2=O)CC1 -3.21%
CC(C)NC1=C(Cl)C(=O)c2ccccc2C1=O 2.61%
NC(=O)C1CCN(C2OC(=O)c3ccccc32)CC1 (configuration not stated) -1.56%
O=C1C(Cl)=C(NCCCN2CCOCC2)C(=O)c2ccccc21 3.39%
NC(=O)C1CCN(C2=C(NS(=O)(=O)c3ccc(Cl)cc3)C(=O)c3ccccc3C2=O)CC1 10.6%
CN1CCN(C2=C(Cl)C(=O)N(Cc3ccccc3)C2=O)CC1 14.1%
COc1ccc(OC)c(NC(=O)CNC(=O)Cn2c(C)cc3ccccc3c2=O)c1 7.41%
O=C(c1ccco1)N1CCN(C(=O)C2Cc3ccccc3CN2S(=O)(=O)c2ccc(F)cc2)CC1 (configuration not stated) -4.72%
CN(Cc1cccc2cnccc12)C(=O)c1cc(COc2ccc(F)cc2F)on1 -7.76%
COc1cccc(CN2CCN(Cc3cccc4c3OCO4)CC2CCO)c1 (configuration not stated) -2.33%
CCOC(=O)C(C(=O)NCc1ccc(F)cc1)c1ncc(C(F)(F)F)cc1Cl (configuration not stated) 5.68%
Nc1ncnc(Nc2cc(C(F)(F)F)cc(C(F)(F)F)c2)n1 11%
COc1ccc(C(=O)N/C(=C/c2cccnc2)C(=O)N2CCCCCC2)cc1OC 2.36%
COc1ccccc1C(=O)N/C(=C\c1ccc(Br)cc1)C(=O)NCCC(=O)O -1.86%
